Among the data in PubChem BioAssay (Tox21) are Potency and outcome values, retold here.

Assay [1] can be described thus: qHTS assay to test for compound auto fluorescence at 460 nm (blue) in HEK293 cell free culture (AID 720681). The method in brief:
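Compounds were added to cell-free DMEM with 10% FBS and fluorescence read directly. The blue channel used 405 nm excitation and 460 nm emission, with triamterene as the reference fluorophore.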

Assay [2] in a line: qHTS assay to test for compound auto fluorescence at 590 nm (red) in HEK293 cell free culture (AID 720683). Summed up: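 Cell-free wells of DMEM with 10% FBS received compound, and intrinsic fluorescence was read at excitation/emission 540/590 nm. Values expressed as equivalence to Rose Bengal sodium.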
Assay [3] is described as follows: qHTS assay to test for compound auto fluorescence at 460 nm (blue) in HepG2 cell free culture (AID 720685). Summed up:
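Compound (23 nL) or DMSO pinned into cell-free MEM with 10% FBS; blue fluorescence read at 405/460 nm excitation/emission, expressed as auto-fluorescence equivalency to triamterene.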

Assay [4] in a line: qHTS assay to test for compound auto fluorescence at 535 nm (green) in HepG2 cell free culture (AID 720686).
Assay [5] is described as follows: qHTS assay to test for compound auto fluorescence at 460 nm (blue) in HepG2 cells (AID 720687). Summed up:
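HepG2 cells in MEM with 10% FBS, attached overnight at 37 C, were exposed to compound or DMSO for 1 hr at 37 C, 5% CO2. Blue fluorescence was read at 405/460 nm, with triamterene as reference fluorophore.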

Assay [6] in a line: qHTS assay to identify small molecule antagonists of the glucocorticoid receptor (GR) signaling pathway - cell viability counter screen (AID 720693). Further: nearly all actives have a fitted effect of over 55% in size.
Assay [7] in a line: qHTS assay for identifying genotoxic compounds that show differential cytotoxicity against isogenic chicken DT40 cell lines with known DNA damage response pathways - wild type cell line (AID 743012). Further: nearly all actives have a fitted effect of over 60% in size. Further: potency means the concentration at half of the fitted maximal effect. Summed up:
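Using parental DT40 (300 cells/well), compounds delivered in DMSO incubate 40 h at 37 C/5% CO2. CellTiter-Glo reagent then stands 30 min at room temperature, and luminescence gives cell viability.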

A short description of assay [8]: qHTS assay for identifying genotoxic compounds that show differential cytotoxicity against isogenic chicken DT40 cell lines with known DNA damage response pathways - Rev3 mutant cell line (AID 743014). Further: nearly all actives have a fitted effect of over 55% in size. Further: potency means the concentration at half of the fitted maximal effect.
Assay [9] in a line: qHTS assay for identifying genotoxic compounds that show differential cytotoxicity against isogenic chicken DT40 cell lines with known DNA damage response pathways - Rad54/Ku70 mutant cell line (AID 743015). Further: nearly all actives have a fitted effect of over 60% in size. Further: potency means the concentration at half of the fitted maximal effect.
Assay [10] in a line: qHTS assay to identify small molecule antagonists of the androgen receptor (AR) signaling pathway - cell viability counter screen (AID 743033; further: nearly all actives have a fitted effect of over 45% in size).
Assay [11] is described as follows: qHTS assay to identify small molecule antagonists of the androgen receptor (AR) signaling pathway using the MDA cell line - cell viability counter screen (AID 743041; further: nearly all actives have a fitted effect of over 45% in size). The method in brief: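 MDA-kb2 AR-luc cells (MMTV-luciferase, AR/GR responsive) treated with compounds plus R1881 agonist for 16 h at 37C. CellTiter-Fluor added at 15.5 h; fluorescence read after 30 min in the same wells.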

Assay [12] in a line: qHTS assay to test for compound auto fluorescence at 535 nm (green) in HEK293 cell free culture (AID 720682). Summed up:
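Intrinsic compound fluorescence is measured in culture medium containing 10% FBS, with excitation at 485 nm and detection at 535 nm, referenced to fluorescein.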

Assay [13] in a line: qHTS assay to test for compound auto fluorescence at 590 nm (red) in HepG2 cell free culture (AID 720684). The method in brief: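 Compound was pinned into wells holding MEM with 10% FBS and no cells, and red fluorescence was read at Ex/Em 540/590 nm. Signal is expressed as auto fluorescence equivalency relative to Rose Bengal sodium.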
Assay [14] addresses Glucocorticoid receptor (Homo sapiens) (UniProt P04150). The assay is described as follows: qHTS assay to identify small molecule agonists of the glucocorticoid receptor (GR) signaling pathway (AID 720691; active means well fitted activation curve with a large enough effect in the signal ratio in the repeat runs, not every such curve was filed as active; the % refers to the signal ratio; further: potency means the concentration at half of the fitted maximal effect). The following applies: GR-bla HeLa, beta-lactamase reporter ratio, 18 h; activation: at 62.4 µM (top of the series). The method in brief: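 Reporter read-out: fluorescence intensity following 2 h room-temperature LiveBLAzer B/G FRET substrate loading. Prior step: GR-bla HeLa cells held 4 h, then treated 18 h at 37 C.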

For assay [15], the target named is Androgen receptor (Homo sapiens) (UniProt P10275). Briefly: qHTS assay to identify small molecule antagonists of the androgen receptor (AR) signaling pathway (AID 743035; active means well fitted inhibition curve with a large enough effect in the signal ratio in the repeat runs, not every such curve was filed as active; the % refers to the signal ratio; further: potency means the concentration at half of the fitted maximal effect). Summed up: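 Using qHTS, AR-UAS-bla GripTite HEK293 cells received compound, then R1881, and were cultured 16 h at 37C/5% CO2 before a 2 h room-temperature LiveBLAzer B/G FRET substrate step and fluorescence measurement.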

Assay [16] has the same target. Briefly: qHTS assay to identify small molecule agonists of the androgen receptor (AR) signaling pathway (AID 743036; active means well fitted activation curve with a large enough effect in the signal ratio in the repeat runs, with a control signal flat, not every such curve was filed as active; the % refers to the signal ratio). Summed up:
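Agonist activity was scored by beta-lactamase reporter fluorescence in stably transfected HEK293 cells exposed to compounds for 16 h at 37C and 5% CO2. Substrate loading took 2 h at room temperature.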

Assay [17] has the same target. The assay is described as follows: qHTS assay to identify small molecule agonists of the androgen receptor (AR) signaling pathway using the MDA cell line (AID 743040; further: nearly all actives have a fitted effect of over 20% in size). The method in brief: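 MDA-kb2 breast carcinoma cells carrying MMTV-luciferase (responsive to AR and GR), plated 5 h then treated 16 h with compounds at 37C, 0% CO2. Read-out was ONE-Glo luminescence after 30 min at room temperature.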

Assay [18] has the same target. The assay is described as follows: qHTS assay to identify small molecule antagonists of the androgen receptor (AR) signaling pathway using the MDA cell line (AID 743042; further: nearly all actives have a fitted effect of over 55% in size; further: potency means the concentration at half of the fitted maximal effect). Summed up: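 MDA-kb2 breast carcinoma cells carrying MMTV-luciferase (AR/GR responsive) were co-treated with compounds and the agonist R1881 for 16 h at 37C. Inhibition read as ONE-Glo luminescence; CellTiter-Fluor fluorescence measured in parallel for cytotoxicity.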

For assay [19], the target named is Glucocorticoid receptor (Homo sapiens) (UniProt P04150). The assay is described as follows: qHTS assay to identify small molecule antagonists of the glucocorticoid receptor (GR) signaling pathway (AID 720692; active means well fitted inhibition curve with a large enough effect in the signal ratio in the repeat runs, not every such curve was filed as active; the % refers to the signal ratio). The method in brief:
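Dexamethasone (5 nM final) stimulated a stably integrated GRE-beta-lactamase reporter in HeLa cells during 18 h co-incubation with compounds; signal was quantified as fluorescence intensity of B/G FRET substrate after 2 h.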

Several values for one entry are separate records, joined by “and”; a condition that tells them apart may be missing. Equal entries are not always repeated. Inconclusive results are not listed. The source holds several records for some structures; these can differ, active in one and inactive in another. Activity calls are given as the source filed them. Unless noted, the call rests on the fitted dose curve; in most records, active means well fitted curve in the direction sought with a large enough effect in the repeat runs; inconclusive means weak or mixed curves; inactive means no such curve, though single readings can be large; an effect the other way counts as inactive or inconclusive.

Androgen receptor (Homo sapiens), sequence (P10275 whole entry, looked up): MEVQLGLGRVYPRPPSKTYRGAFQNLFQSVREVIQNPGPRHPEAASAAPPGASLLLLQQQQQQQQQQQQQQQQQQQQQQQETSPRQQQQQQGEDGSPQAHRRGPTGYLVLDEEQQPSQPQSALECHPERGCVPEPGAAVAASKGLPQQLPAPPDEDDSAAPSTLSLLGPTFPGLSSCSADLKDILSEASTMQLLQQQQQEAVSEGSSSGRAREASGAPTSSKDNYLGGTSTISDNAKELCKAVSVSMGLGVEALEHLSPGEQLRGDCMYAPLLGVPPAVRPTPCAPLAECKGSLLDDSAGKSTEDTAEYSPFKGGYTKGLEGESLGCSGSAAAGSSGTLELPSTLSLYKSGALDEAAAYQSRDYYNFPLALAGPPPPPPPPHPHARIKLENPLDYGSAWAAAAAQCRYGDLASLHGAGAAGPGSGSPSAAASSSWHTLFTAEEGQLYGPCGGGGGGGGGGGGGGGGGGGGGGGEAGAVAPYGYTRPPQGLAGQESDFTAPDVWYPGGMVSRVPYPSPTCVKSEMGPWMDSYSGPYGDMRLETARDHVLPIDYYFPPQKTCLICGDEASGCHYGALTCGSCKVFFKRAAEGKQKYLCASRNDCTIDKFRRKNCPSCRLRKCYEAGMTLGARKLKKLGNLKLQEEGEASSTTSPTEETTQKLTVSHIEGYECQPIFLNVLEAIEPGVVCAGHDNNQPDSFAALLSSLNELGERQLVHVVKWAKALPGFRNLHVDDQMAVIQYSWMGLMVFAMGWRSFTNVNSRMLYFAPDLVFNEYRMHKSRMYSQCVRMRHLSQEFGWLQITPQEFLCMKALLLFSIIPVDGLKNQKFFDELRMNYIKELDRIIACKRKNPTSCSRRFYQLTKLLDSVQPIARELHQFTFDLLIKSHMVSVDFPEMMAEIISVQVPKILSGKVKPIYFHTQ
Glucocorticoid receptor (Homo sapiens), sequence (P04150 whole entry, looked up): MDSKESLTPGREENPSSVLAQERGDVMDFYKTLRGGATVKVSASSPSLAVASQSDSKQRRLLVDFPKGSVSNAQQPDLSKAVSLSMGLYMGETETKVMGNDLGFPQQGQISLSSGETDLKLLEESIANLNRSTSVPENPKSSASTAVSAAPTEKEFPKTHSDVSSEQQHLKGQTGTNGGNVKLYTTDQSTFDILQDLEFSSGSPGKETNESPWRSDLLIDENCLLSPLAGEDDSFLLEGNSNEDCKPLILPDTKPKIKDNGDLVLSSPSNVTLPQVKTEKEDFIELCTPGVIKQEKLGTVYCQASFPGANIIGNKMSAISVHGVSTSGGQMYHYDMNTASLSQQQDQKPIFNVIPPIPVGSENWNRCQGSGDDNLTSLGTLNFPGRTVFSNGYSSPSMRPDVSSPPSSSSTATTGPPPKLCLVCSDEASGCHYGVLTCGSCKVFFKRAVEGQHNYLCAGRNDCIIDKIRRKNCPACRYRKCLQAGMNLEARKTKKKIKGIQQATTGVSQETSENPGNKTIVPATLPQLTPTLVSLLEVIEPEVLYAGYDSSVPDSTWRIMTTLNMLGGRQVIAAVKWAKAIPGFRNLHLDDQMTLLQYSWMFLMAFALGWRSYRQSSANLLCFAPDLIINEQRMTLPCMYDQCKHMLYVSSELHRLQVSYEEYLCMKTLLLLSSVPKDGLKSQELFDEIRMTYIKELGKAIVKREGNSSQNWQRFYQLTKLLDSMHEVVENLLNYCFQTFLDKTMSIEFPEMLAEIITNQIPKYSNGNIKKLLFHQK

On to `CN=C(N)NCCC[C@H](N)C(=O)O`, for which the Potency result in assay [1], in assay [3], in assay [4], in [5], in [6] and in [7] was “inactive” throughout. Also, the Potency result in [8], in [9], in assay [10] and in assay [11] was “inactive” each time. Besides, the result in assay [2] was inactive.

On to `NC(=O)[C@@H]1C[C@]2(NC(=O)NC2=O)c2cc(F)ccc2O1`, for which the Potency entry in [1], in assay [3], in [4], in assay [5], in assay [6] and in assay [7] was “inactive” each time. The Potency result in assay [9], in [10] and in [11] was “inactive” each time. Further, the outcome in assay [12] and in assay [13] was inactive.

Regarding `CC(=O)N(C)C`, the Potency entry in assay [1], in [3], in [4] and in assay [5] was “inactive” in each case. For the same molecule, the molecule was called inactive in assay [12] and in assay [2].

Consider `C=CCc1cc(S(=O)(=O)c2ccc(O)c(CC=C)c2)ccc1O`, for which the molecule was called inactive in assay [12], in [2] and in assay [13]. The Potency result in assay [3], in assay [4], in [14], in assay [16] and in [17] was “inactive” throughout. Also, the Potency in assay [7] was 30.6 µM (active); in [8] it was 68.6 µM (active); in assay [9] it was 54.5 µM (active); in assay [15], 38.9 µM (active); in assay [18], 61.1 µM (active).

Take `CC/C(=C(/CC)c1ccc(OP(=O)(O)O)cc1)c1ccc(OP(=O)(O)O)cc1`: the result in assay [12], in assay [2] and in assay [13] was inactive. Besides, the Potency result in assay [3], in assay [4], in assay [5], in assay [6], in assay [7] and in assay [8] was “inactive” each time. The Potency entry in assay [9], in assay [10] and in assay [11] was “inactive” each time.

As for `CS(=O)(=O)c1ccc([C@@H](O)[C@@H](COC(=O)CN)NC(=O)C(Cl)Cl)cc1`, the Potency entry in assay [1], in [3], in assay [4], in assay [5], in [6] and in assay [10] was “inactive” throughout. The Potency result in assay [11] was “inactive”. Further, the call in [12], in assay [2] and in assay [13] was inactive. Besides, the Potency is 5.96 µM (active) in [7], 6.68 µM (active) in assay [8] and 7.5 µM (active) in assay [9].

Take `CC12CCC(C[N+](C)(CCC[N+](C)(C)C)C1)C2(C)C` (configuration not stated): the call in [12], in [2] and in assay [13] was inactive. In addition, the Potency entry in assay [3], in assay [4], in assay [6], in assay [7], in [8] and in [9] was “inactive” each time. Besides, the Potency result in assay [10] and in assay [11] was “inactive” each time.

Turning to `CO/N=C(\C(=O)N[C@@H]1C(=O)N2C(C(=O)[O-])=C(C[n+]3cccc4c3CCC4)CS[C@H]12)c1csc(N)n1`, the Potency entry in [1], in [3], in [4], in assay [5], in assay [6] and in assay [7] was “inactive” each time. Besides, the Potency result in assay [8], in [9], in assay [10] and in [11] was “inactive” each time. Further, the call in [12], in assay [2] and in assay [13] was inactive.

As for `C[C@@H]1C(=O)NC2=Nc3cccc(Cl)c3CN21`, the Potency entry in assay [1], in assay [4], in [5], in [14], in assay [6] and in assay [7] was “inactive” in each case. In addition, the Potency entry in assay [8], in [9], in [10], in assay [15], in assay [16] and in assay [17] was “inactive” each time. The Potency entry in assay [11] and in assay [18] was “inactive” in each case. Moreover, the outcome in assay [12], in assay [2] and in [13] was inactive.

For `O=C(O)[C@H]1CN(C/C=C/P(=O)(O)O)CCN1`, the Potency result in assay [1], in assay [3], in [4], in assay [5], in [14] and in assay [19] was “inactive” in each case. In addition, the Potency result in assay [6], in [7], in assay [10] and in assay [11] was “inactive” throughout. For the same molecule, the result in assay [12], in assay [2] and in assay [13] was inactive.

In the case of `NC(=O)[C@@H]1CCCN1C(=O)[C@H](Cc1cnc[nH]1)NC(=O)[C@@H]1CCC(=O)N1`, the Potency entry in assay [1], in assay [4], in assay [5], in assay [14], in [19] and in [6] was “inactive” each time. The Potency result in assay [7], in assay [8], in assay [9], in assay [10] and in assay [11] was “inactive” in each case. The molecule was called inactive in assay [12], in assay [2] and in assay [13].

For the molecule `C=C1[C@H](CO)[C@@H](O)C[C@@H]1n1cnc2c(=O)[nH]c(N)nc21`, the Potency entry in [1], in assay [4], in [5], in assay [14], in assay [19] and in assay [6] was “inactive” each time. The Potency result in assay [10], in assay [16], in [17], in [11] and in assay [18] was “inactive” throughout. Moreover, the result in [12], in assay [2] and in assay [13] was inactive. For the same molecule, the Potency in assay [7] was 0.0237 µM (active); in assay [8] it was 0.0237 µM (active); in assay [9] it was 0.0335 µM (active).

As to `C/C(=C(/CCO)SSCC1CCCO1)N(C=O)Cc1cnc(C)nc1N` (configuration not stated), the Potency entry in [1], in assay [3], in assay [4], in [5], in assay [19] and in assay [6] was “inactive” throughout. Moreover, the Potency entry in assay [10] and in [11] was “inactive” in each case. In addition, the result in assay [12], in assay [2] and in assay [13] was inactive. The Potency entry in [14] was “inactive and 21.3 µM (active)”; in assay [8], 23.7 µM (active); in assay [9], 26.6 µM (active).

Take `CC[C@H]1OC(=O)[C@H](C)C(=O)[C@H](C)[C@@H](O[C@@H]2O[C@H](C)C[C@H](N(C)C)[C@H]2O)[C@](C)(OC)C[C@@H](C)C(=O)[C@H](C)[C@H]2N(CCCCn3cnc(-c4cccnc4)c3)C(=O)O[C@]12C`: the result in assay [12], in [2] and in assay [13] was inactive. Also, the Potency result in assay [3], in assay [4], in assay [5], in [14], in [19] and in assay [6] was “inactive” each time. For the same molecule, the Potency entry in assay [10] was “inactive”. The Potency in assay [7] was 4.22 µM (active); in assay [9], 6.68 µM (active).
